# PubChem BioAssay
# Inconclusive results are not listed. Calls of active or inactive are those of the source. Cut-off read from the data, not from the text of the source, unless noted: active = inhibition above about 80%; inactive = the rest.
# Assays:
# [1] = growth inhibition of DIPG glioma cells, dose response, cell-based, SU-DIPG-XVII, MIPE5.0, CellTiter-Glo, qHTS (AID 1347060; cut-off not given, nearly all actives have AC50 up to about 26 µM;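 for AC50: cells exposed to compound for 48 hours before viability readout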); conditions: SU-DIPG-XVII viability, CellTiter-Glo ATP luminescence
# [2] = growth inhibition of DIPG glioma cells, dose response, cell-based, SU-DIPG-XIII, MIPE5.0, CellTiter-Glo, qHTS (AID 1347064; cut-off not given, nearly all actives have AC50 up to about 23 µM;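 for AC50: cells exposed to compound for 48 hours before the viability read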); conditions: SU-DIPG-XIII viability, CellTiter-Glo ATP luminescence
# [3] = viability loss in pontine glioma line – cell-based, SU-DIPG-XXV, MIPE5.0, CellTiter-Glo, qHTS, dose response (AID 1347065; cut-off not given, nearly all actives have AC50 up to about 26 µM;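 note: cells exposed to compound for 48 hours before ATP readout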); conditions: CellTiter-Glo ATP luminescence
# [4] = JHH-DIPG-1 glioma cell viability, MIPE5.0 library, CellTiter-Glo luminescence, qHTS (AID 1347067; cut-off not given, nearly all actives have AC50 up to about 26 µM;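 note: cells exposed to compound for 48 hours before readout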); conditions: JHH-DIPG-1 glioma viability, CellTiter-Glo ATP luminescence
# [5] = SU-DIPG-XXV glioma cell viability, MIPE5.0 library, qHTS (AID 1347068; cut-off not given, nearly all actives have IC50 up to about 30 µM;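 for IC50: cells exposed to compound for 48 hours before viability readout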)
# [6] = sensitizers of A549 cells to miR-34 induction, primary screen, imaging, A549 dox-inducible miR-34, nuclei and caspase counts (AID 1347080;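 active = compounds whose cell count with miR-34 switched on is under 0.7 times the count with it off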); conditions: A549 miR-34 inducible, Hoechst nuclei count, 48 h
# [7] = survival rescue of mitochondrial mutant cells in low glucose, primary screen, MELAS cybrids, Rieske KO mouse fibroblasts, CellTiter-Glo (AID 1508586;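 active = mean z-score across replicates of 1.96 or higher in either the MELAS or the Rieske mutant cell line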;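 note: z relative to plate mean and SD of compound and empty wells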)
# [8] = LFS_MB_P medulloblastoma growth inhibition, cell-based, chromothripsis tumors, cisplatin or BGB combos (AID 1671449); conditions: LFS_MB_P medulloblastoma cells;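 note: cells exposed for 96 hours; 0% = vehicle DMSO and 100% = killing by high DMSO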
# [9] = HDN33 neuroblastoma growth inhibition, cell-based, chromothripsis tumors, cisplatin or BGB combos (AID 1671450); conditions: HDN33 neuroblastoma cells, stronger effect = higher value;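 note: cells exposed to compound for four days; 0% = vehicle DMSO and 100% = cell killing by high DMSO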
# [10] = ICB984 medulloblastoma cell growth inhibition, synergistic combos for chromothripsis tumors, cisplatin or BGB combos (AID 1671451; call rule not given here;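 note: cells exposed for 96 hours before readout; 0% = vehicle DMSO and 100% = killing by high DMSO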); conditions: ICB984 medulloblastoma cells, drug combinations, stronger effect = higher value
# [11] = LFS_MB_1R medulloblastoma cell growth inhibition, synergistic combos for chromothripsis tumors, cisplatin or BGB combos (AID 1671452); conditions: LFS_MB_1R medulloblastoma cells, stronger effect = higher value;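 note: cells exposed for 96 hours before readout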
# [12] = HTB85 osteosarcoma cell growth inhibition, synergistic combos for chromothripsis tumors, BGB or cisplatin IC20 combos (AID 1671453); conditions: HTB85 osteosarcoma cells, drug combinations, stronger effect = higher value;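 note: cells exposed for 96 hours before readout; 0% = vehicle DMSO and 100% = high DMSO killing control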
# [13] = CRL2098 osteosarcoma cell growth inhibition, synergistic combos for chromothripsis tumors, BGB or cisplatin IC20 combos (AID 1671454); conditions: CRL2098 osteosarcoma cells, drug combinations, stronger effect = higher value;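 note: cells exposed for 96 h before readout; 0% = vehicle DMSO and 100% = killing by high DMSO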
# [14] = HD-MB03 medulloblastoma cell growth inhibition, synergistic combos for chromothripsis tumors, BGB or cisplatin IC20 combos (AID 1671455; in the data active = inhibition above about 83%;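 note: 0% = vehicle DMSO and 100% = high DMSO as cytotoxic control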); conditions: HD-MB03 medulloblastoma cells, stronger effect = higher value
# [15] = UWB1.289 ovarian carcinoma cell growth inhibition, synergistic combos for chromothripsis tumors, BGB or cisplatin combos (AID 1671456); conditions: UWB1.289 ovarian carcinoma cells, stronger effect = higher value;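 note: cells exposed to compound for four days; 0% = vehicle DMSO and 100% = killing by high DMSO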
# [16] = MDA-MB-436 breast carcinoma cell growth inhibition, synergistic combos for chromothripsis tumors, BGB or cisplatin combos (AID 1671458; call rule not given here;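 note: cells exposed for 96 hours; 0% = vehicle DMSO and 100% = killing by high DMSO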); conditions: MDA-MB-436 breast carcinoma growth inhibition, drug combinations, stronger effect = higher value
# [17] = growth inhibition of BT084 medulloblastoma cells, cell-based, ICGC_MB145, cisplatin and BGB IC40 combos (AID 1671461); conditions: drug combinations, stronger effect = higher value;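 note: cells exposed to drugs for 96 hours; 0% = vehicle DMSO and 100% = high DMSO full killing control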
# [18] = growth inhibition of RCMB18 medulloblastoma cells, cell-based, cisplatin and BGB IC40 combos (AID 1671462); conditions: stronger effect = higher value;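 note: cells exposed to compound for four days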
# [19] = growth inhibition of CRL1545 osteosarcoma cells, cell-based, cisplatin and BGB IC20 combos (AID 1671464); conditions: stronger effect = higher value;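 note: cells exposed to compound for 96 hours before readout; 0% = vehicle DMSO and 100% = high DMSO killing control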
# [20] = stronger effect = lower value, cell number ratio, induced over uninduced
# [21] = measured here: relative caspase fold change +Dox/-Dox
# [22] = measured here: total cells with miR-34 induction, stronger effect = lower value
# [23] = measured here: total cells without miR-34 induction
# [24] = MELAS cybrid survival, CellTiter-Glo 48 h, stronger effect = higher value
# [25] = Rieske KO mouse fibroblast survival, CellTiter-Glo 72 h
# [26] = at 0.5 µM, stronger effect = higher value
# [27] = measured here: combination with BGB IC20, at 0.005 µM
# [28] = measured here: combination with BGB IC40, at 0.005 µM
# [29] = measured here: combination with BGB IC40, at 0.05 µM
# [30] = measured here: combination with cisplatin, at 0.5 µM, stronger effect = higher value
# [31] = measured here: combination with cisplatin, at 5 µM, stronger effect = higher value
# [32] = measured here: with BGB IC20 combination, at 0.5 µM
# [33] = measured here: with cisplatin IC20 combination, at 0.5 µM
# [34] = measured here: 5 uM single agent, at 5 µM
# [35] = measured here: combination with cisplatin, at 0.5 µM
# [36] = measured here: combination with cisplatin, at 5 µM
# [37] = measured here: with BGB IC20, at 0.5 µM
# [38] = measured here: with BGB IC20, at 5 µM
# [39] = measured here: with cisplatin IC20, at 0.5 µM
# [40] = measured here: with cisplatin IC20, at 5 µM
# [41] = measured here: combination with BGB at IC20, at 0.5 µM
# [42] = measured here: combination with cisplatin at IC20, at 0.5 µM
# [43] = measured here: combo with BGB at IC20, at 0.5 µM
# [44] = measured here: combo with cisplatin at IC20, at 0.5 µM
# [45] = measured here: inhibition with BGB combination, at 0.05 µM
# [46] = measured here: inhibition with cisplatin combination, at 0.05 µM
# [47] = measured here: BGB combination, at 0.5 µM
# [48] = measured here: BGB combination, at 5 µM
# [49] = measured here: cisplatin combination, at 0.5 µM
# [50] = measured here: cisplatin combination, at 5 µM
# [51] = cisplatin combination, at 0.5 µM
# [52] = measured here: BGB IC40 combination 0.05 uM, at 0.05 µM
# [53] = measured here: BGB IC40 combination, at 0.05 µM
smiles,measurement,setting,value
Cc1ccc(C(=O)Nc2ccc(CN3CCN(C)CC3)c(C(F)(F)F)c2)cc1C#Cc1cnc2[nH]ncc2c1,AC50,[1],0.0417 µM (active)
same,AC50,[2],0.0118 µM (active)
same,AC50,[3],0.0263 µM (active)
same,AC50,[4],0.468 µM (active)
same,IC50,[5],0.332 µM (active)
same,fold change,[6]; [20],0.928 (inactive)
same,fold change,[6]; [21],0.675
same,cell count,[6]; [22],506
same,cell count,[6]; [23],546
same,z-score,[7]; [24],0.831 (inactive)
same,z-score,[7]; [25],-6.34
C=C1[C@H](CO)[C@@H](O)C[C@@H]1n1cnc2c(=O)[nH]c(N)nc21,outcome,[1],inactive
same,outcome,[2],inactive
same,outcome,[3],inactive
same,outcome,[4],inactive
same,outcome,[5],inactive
same,inhibition,[8]; [26],-21.8% (inactive)
same,inhibition,[8]; [27],5.29%
same,inhibition,[8]; [28],73.1%
same,inhibition,[8]; [29],2.38%
same,inhibition,[8]; [30],-17.3%
same,inhibition,[8]; [31],-13.1%
same,inhibition,"[9]; BGB combo, at 5 µM",-36.2%
same,inhibition,[9]; at 0.5 µM,-7.93% (inactive)
same,inhibition,"[9]; cisplatin combo, at 5 µM",-16.1%
same,inhibition,[9]; [32],-13.1%
same,inhibition,[9]; [33],-0.869%
same,inhibition,"[9]; single agent, at 5 µM",-23.6%
same,inhibition,"[10]; BGB IC20 combo, at 0.005 µM",-16%
same,inhibition,"[10]; BGB IC40 combo, at 0.005 µM",-1.32%
same,inhibition,"[10]; BGB IC40 combo, at 0.05 µM",-29.5%
same,inhibition,[10]; at 0.5 µM,-11.2% (inactive)
same,inhibition,"[10]; cisplatin combo, at 0.05 µM",-36.2%
same,inhibition,"[10]; cisplatin combo, at 0.5 µM",-7.79%
same,inhibition,"[10]; cisplatin combo, at 5 µM",-2.87%
same,inhibition,[10]; [34],-12.5%
same,inhibition,[11]; at 0.5 µM,-2.98% (inactive)
same,inhibition,[11]; [29],-6.72%
same,inhibition,[11]; [35],-9.39%
same,inhibition,[11]; [36],13.9%
same,inhibition,[12]; at 0.5 µM,-14.3% (inactive)
same,inhibition,[12]; [37],-14.3%
same,inhibition,[12]; [38],-13%
same,inhibition,[12]; [39],-20.6%
same,inhibition,[12]; [40],-13.2%
same,inhibition,"[12]; single agent, at 5 µM",-13%
same,inhibition,[13]; at 0.5 µM,-23% (inactive)
same,inhibition,[13]; [41],-65.5%
same,inhibition,[13]; [42],-29.3%
same,inhibition,[14]; at 0.5 µM,0.83% (inactive)
same,inhibition,[14]; [43],-0.76%
same,inhibition,[14]; [44],-1.27%
same,inhibition,[15]; at 0.5 µM,-8.13% (inactive)
same,inhibition,[15]; [45],1.38%
same,inhibition,[15]; [46],-3.75%
same,inhibition,[16]; at 0.5 µM,-0.47% (inactive)
same,inhibition,[16]; [47],-0.92%
same,inhibition,[16]; [48],-0.668%
same,inhibition,[16]; [49],0.06%
same,inhibition,[16]; [50],-10.2%
same,inhibition,[17]; at 0.5 µM,4.2% (inactive)
same,inhibition,[17]; [51],2.02%
same,inhibition,"[17]; cisplatin combination, at 5 µM",-20%
same,inhibition,[17]; [52],-15.2%
same,inhibition,"[17]; single agent, at 5 µM",6.8%
same,inhibition,[18]; at 0.5 µM,-7.97% (inactive)
same,inhibition,"[18]; cisplatin combo, at 5 µM",3.9%
same,inhibition,[18]; [53],-6.21%
same,inhibition,[18]; [35],-17.4%
same,inhibition,"[18]; single agent, at 5 µM",-2.06%
same,inhibition,[19]; at 0.5 µM,-6.46% (inactive)
same,inhibition,[19]; [32],-39.9%
same,inhibition,[19]; [33],8.8%
same,inhibition,"[19]; single agent, at 0.05 µM",4.9%
same,inhibition,"[19]; single agent, at 5 µM",-41.7%
CC(=O)[C@]1(N)Cc2c(O)c3c(c(O)c2[C@@H](O[C@H]2C[C@H](O)[C@H](O)CO2)C1)C(=O)c1ccccc1C3=O,AC50,[1],16.6 µM (active)
same,AC50,[2],16.6 µM (active)
same,AC50,[3],20.9 µM (active)
same,AC50,[4],16.6 µM (active)
same,outcome,[5],inactive
same,inhibition,[8]; [26],-12.9% (inactive)
same,inhibition,[8]; [27],-16.8%
same,inhibition,[8]; [28],-30.9%
same,inhibition,[8]; [29],-51.9%
same,inhibition,[8]; [30],-19.4%
same,inhibition,[8]; [31],104%
same,inhibition,"[9]; BGB combo, at 5 µM",96.4%
same,inhibition,[9]; at 0.5 µM,-0.33% (inactive)
same,inhibition,"[9]; cisplatin combo, at 5 µM",97.3%
same,inhibition,[9]; [32],0.353%
same,inhibition,[9]; [33],-4.83%
same,inhibition,"[9]; single agent, at 5 µM",98.2%
same,inhibition,"[10]; BGB IC20 combo, at 0.005 µM",2.76%
same,inhibition,"[10]; BGB IC40 combo, at 0.005 µM",-3.55%
same,inhibition,"[10]; BGB IC40 combo, at 0.05 µM",86.2%
same,inhibition,[10]; at 0.5 µM,-21.5% (inactive)
same,inhibition,"[10]; cisplatin combo, at 0.05 µM",85.8%
same,inhibition,"[10]; cisplatin combo, at 0.5 µM",-10.1%
same,inhibition,"[10]; cisplatin combo, at 5 µM",-12.5%
same,inhibition,[10]; [34],-13.2%
same,inhibition,[11]; at 0.5 µM,-7.63% (inactive)
same,inhibition,[11]; [29],-7.53%
same,inhibition,[11]; [35],-2.7%
same,inhibition,[11]; [36],81.1%
same,inhibition,[12]; at 0.5 µM,-1.28% (inactive)
same,inhibition,[12]; [37],3.02%
same,inhibition,[12]; [38],79.1%
same,inhibition,[12]; [39],-5.97%
same,inhibition,[12]; [40],82.6%
same,inhibition,"[12]; single agent, at 5 µM",81.3%
same,inhibition,[13]; at 0.5 µM,-28.4% (inactive)
same,inhibition,[13]; [41],-13.2%
same,inhibition,[13]; [42],-55.8%
same,inhibition,[14]; at 0.5 µM,-4.21% (inactive)
same,inhibition,[14]; [43],5.01%
same,inhibition,[14]; [44],-12.8%
same,inhibition,[15]; at 0.5 µM,13.8% (inactive)
same,inhibition,[15]; [45],-13.2%
same,inhibition,[15]; [46],8.23%
same,inhibition,[16]; at 0.5 µM,-0.11% (inactive)
same,inhibition,[16]; [47],-3.77%
same,inhibition,[16]; [48],73.9%
same,inhibition,[16]; [49],-8.99%
same,inhibition,[16]; [50],84%
same,inhibition,[17]; at 0.5 µM,22.6% (inactive)
same,inhibition,[17]; [51],-12.8%
same,inhibition,"[17]; cisplatin combination, at 5 µM",84.4%
same,inhibition,[17]; [52],-38.7%
same,inhibition,"[17]; single agent, at 5 µM",86.5%
same,inhibition,[18]; at 0.5 µM,9% (inactive)
same,inhibition,"[18]; cisplatin combo, at 5 µM",89.6%
same,inhibition,[18]; [53],-27.7%
same,inhibition,[18]; [35],31.1%
same,inhibition,"[18]; single agent, at 5 µM",89.9%
same,inhibition,[19]; at 0.5 µM,20% (inactive)
same,inhibition,[19]; [32],-1.69%
same,inhibition,[19]; [33],29.7%
same,inhibition,"[19]; single agent, at 0.05 µM",22.1%
same,inhibition,"[19]; single agent, at 5 µM",90.1%
Cc1cc(C)cc(NC(=O)Cc2ccc(OC(C)(C)C(=O)O)cc2)c1,outcome,[1],inactive
same,outcome,[2],inactive
same,outcome,[3],inactive
same,outcome,[4],inactive
same,outcome,[5],inactive
same,fold change,[6]; [20],0.94 (inactive)
same,fold change,[6]; [21],0.66
same,cell count,[6]; [22],8990
same,cell count,[6]; [23],9560
same,z-score,[7]; [24],-0.243 (inactive)
same,z-score,[7]; [25],-0.194
